# Hits are enriched below; roughly 2.5% of the tested compounds scored in any of these assays.
# MEKK2mut PB1 HTS = signal of MEK5 binding to mutant human MEKK2 PB1 domain; percent response, % at 10 µM; bead flow cytometry, Alexa488-MEK5 binding to MEKK2 mutant; 290,000 compounds, 0.35% hits; in the data active = percent response above about 24%, passing the limit was not always enough
# MEKK2wt PB1 HTS = raises or lowers MEK5 binding to wildtype human MEKK2 PB1 domain. Q9Y2U5. binding response (% of control), % at 10 µM. bead flow cytometry, Alexa488-MEK5 binding to MEKK2 WT; actives lie on both sides. 290,000 compounds, 1.1% hits; in the data active = binding response below about 67% or above about 130%
# GRK2 inh = blocks RNA aptamer binding to human GRK2 | P25098 | bead flow cytometry, FAM-aptamer displacement from GRK2 | inhibition of aptamer binding, % at 10 µM | 330,000 compounds, 0.59% hits | AID 488847;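 active = inhibition of aptamer binding above 40%, roughly 3 SD of noise, on plates passing a quality check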;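 also: median bead fluorescence of bound FAM aptamer so fluorescent compounds give negative values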
# Target sequence (P25098 whole entry, looked up): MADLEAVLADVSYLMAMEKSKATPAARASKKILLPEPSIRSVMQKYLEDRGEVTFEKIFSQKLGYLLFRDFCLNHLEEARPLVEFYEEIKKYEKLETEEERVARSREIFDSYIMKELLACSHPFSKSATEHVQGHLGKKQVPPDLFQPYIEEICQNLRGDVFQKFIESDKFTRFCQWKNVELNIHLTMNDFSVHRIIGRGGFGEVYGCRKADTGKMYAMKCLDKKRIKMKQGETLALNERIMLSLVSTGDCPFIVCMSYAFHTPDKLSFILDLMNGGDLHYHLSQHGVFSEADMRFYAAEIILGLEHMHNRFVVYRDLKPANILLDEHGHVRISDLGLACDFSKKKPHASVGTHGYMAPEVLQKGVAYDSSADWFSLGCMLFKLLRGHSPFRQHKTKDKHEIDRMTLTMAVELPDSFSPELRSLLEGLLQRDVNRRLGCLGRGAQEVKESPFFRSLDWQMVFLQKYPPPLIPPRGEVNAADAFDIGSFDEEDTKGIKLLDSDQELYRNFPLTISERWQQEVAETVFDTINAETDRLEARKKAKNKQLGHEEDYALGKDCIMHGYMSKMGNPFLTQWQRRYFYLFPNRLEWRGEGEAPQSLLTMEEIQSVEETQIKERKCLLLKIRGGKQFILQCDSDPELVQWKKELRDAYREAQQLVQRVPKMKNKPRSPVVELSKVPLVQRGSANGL
# MEKK3 PB1 HTS = modulators (inhibitors or enhancers) of MEK5 binding to human MEKK3 PB1 domain | bead-based flow cytometry, Alexa488-MEK5 binding to MEKK3; actives lie on both sides; 0 = blocked by unlabeled MEK5, 100 = vehicle | binding response (% of control), % at 10 µM | 290,000 compounds, 1.4% hits | AID 1529;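 active = binding response more than 3 SD above or below the average of its plate-row segment, actives on both sides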;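 also: Alexa488 bead fluorescence after subtracting the streptavidin-only scavenger bead signal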
# MEKK2wt confirm = raises or lowers MEK5 binding to wildtype human MEKK2, retest. binding response (% of control), % at 10 µM. 5,900 compounds, 2.4% hits. AID 1892. bead flow cytometry, Alexa488-MEK5 binding to MEKK2 WT; actives lie on both sides. shares compounds with MEKK3 PB1 HTS; in the data active = binding response below about 16% or above about 210%; inactive = in between
# MEKK2mut-MEK5 = signal of MEK5 binding to mutant human MEKK2, retest; shares compounds with MEKK3 PB1 HTS; bead flow cytometry, Alexa488-MEK5 binding to MEKK2 mutant; percent response, % at 10 µM; 5,900 compounds, 2% hits; AID 1893; in the data active = percent response mostly above about 71%, no sharp cut-off; inactive = mostly below about 38%;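 also: higher means compound restores mutant binding toward wildtype level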
# MEKK3-MEK5 inh = MEKK3-MEK5 PB1 inhibition, single concentration confirmation. shares compounds with MEKK3 PB1 HTS. bead flow cytometry, Alexa488-MEK5 binding to MEKK3; stronger effect = lower value. binding response (% of control), % at 10 µM. 5,900 compounds, 1.8% hits. AID 1894;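 active = binding response below 72% of control, or above a set upper limit, though filed actives all read lower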
# A number is an active result; 0 = inactive; - = no result shown; [ ] = remark or other dose.
SMILES,MEKK2mut PB1 HTS,MEKK2wt PB1 HTS,GRK2 inh,MEKK3 PB1 HTS,MEKK2wt confirm,MEKK2mut-MEK5,MEKK3-MEK5 inh
CC(=O)NCCNC(=O)c1oc2ccccc2c1CSc1ncn[nH]1,0,0,0,75[inhibitor],0,0,0
CC1CCCC(C)N1/N=C/c1ccc(O)c(O)c1 (stereo not drawn),0,0,0,0,-,-,-
CC1(C)CC(=O)/C(=C(/O)Cc2ccccc2)C(=NCCc2ccccc2)C1,0,0,0,128.0,0,0,0
CCOP(=O)(c1ccccc1)C(O)c1ccc(F)cc1 (stereo not drawn),0,0,0,144.0,0,0,0
O=C(NCCCN1CCCC1)c1cc(Sc2ccc(F)cc2)nc2ccccc12,0,0,0,133,0,0,0
CCOC(=O)Cn1nc(C)cc1NC(=O)c1cc(OC)c(OC)c(OC)c1,0,0,0,0,-,-,-
Cc1ccc(N2CC(C(=O)NCCc3ccc(S(N)(=O)=O)cc3)CC2=O)cc1 (stereo not drawn),0,0,0,77.0[inhibitor],0,0,0
COc1ccc(CC(=O)Nc2nc3ccccc3[nH]2)cc1,0,0,0,0,-,-,-
O=S(=O)(c1ccccc1)N1CCN(C(=S)Nc2ccccc2)CC1,0,0,0,0,-,-,-
CCCCn1c(C(C)NC(=O)CCC)nc2ccccc21 (stereo not drawn),0,0,0,0,-,-,-
Cc1cc(C)cc(NC(=O)Nc2ccc(-n3ccc(C(F)(F)F)n3)cc2)c1,0,0,0,0,-,-,-
CCN(CC)c1ccc(/C=c2\sc3nnc(-c4ccccc4Cl)n3c2=O)cc1,0,44[inhibitor],0,0,0,0,0
Fc1ccc(N2CCN(Cc3nnc(-c4ccccc4)o3)CC2)cc1,0,0,0,135,0,0,0
COc1cc(C(=S)N2CCOCC2)cc(OC)c1OC(=O)c1cccc(C)c1,25.0,0,0,0,0,0,0
C#CCOCCOCCOCCNc1nc(N2CCN(C(=O)[C@H]([C@@H](C)CC)n3cc([C@@H](N)CC(C)C)nn3)CC2)nc(N2CCN(C(=O)[C@H](CCCCN)n3cc([C@@H](N)C(C)CC)nn3)CC2)n1 (stereo partly drawn),0,146,0,0,0,0,0
COc1ccc(C(=O)NC(C)c2ccc(-n3ccnc3)cc2)c(OC)c1 (stereo not drawn),0,0,0,0,-,-,-
CCSc1nnc(NC(=O)/C=C/c2ccco2)s1,0,0,0,0,-,-,-
CN(C)c1nc(N/N=C/c2ccccc2O)nc(Nc2ccc(F)cc2)n1,0,140,0,0,0,0,0
Cc1cc(C)n(C(=O)c2ccc(NC(=O)C3COc4ccccc4O3)cc2)n1 (stereo not drawn),0,0,0,0,-,-,-
CC(C)n1c(/N=C/c2c[nH]c3ccccc23)nc2ccccc21,0,0,0,0,-,-,-
CN(C)c1ccc(C(=O)OCC(=O)Nc2ccc(N3CCOCC3)cc2)cc1,0,0,0,0,-,-,-
COc1ccc(-c2csc(N(CCCN(C)C)C(=O)c3ccc(C)cc3)n2)cc1,0,0,0,0,-,-,-
COCCCNCCCOc1ccc(C(C)(C)c2ccccc2)cc1,0,0,0,0,-,-,-
CCCOC(=O)c1ccc(OCC(O)CN2CCN(C(=O)c3ccccc3)CC2)cc1 (stereo not drawn),27.0,0,0,0,0,0,0
O=c1cc(CSc2ccccc2)nc(-c2ccncc2)[nH]1,0,0,0,46[inhibitor],0,0,0
SMILES,MEKK2mut PB1 HTS,MEKK2wt PB1 HTS,GRK2 inh,MEKK3 PB1 HTS,MEKK2wt confirm,MEKK2mut-MEK5,MEKK3-MEK5 inh
CC(C)CNC(=O)NC(=O)COC(=O)c1cccc(NS(=O)(=O)c2ccc(F)c(F)c2)c1,0,0,0,134,0,0,0
CCOCCCn1c(=N)c(C(=O)NCCN2CCOCC2)cc2c(=O)n3cccc(C)c3nc21,-,-,0,-,-,-,-
O=C(c1ccc(Cl)cc1)N(Cc1ccco1)C1CCS(=O)(=O)C1 (stereo not drawn),0,1.0[inhibitor],0,2.0[inhibitor],0,0,0
Cc1cccc(C(=O)NCC(=O)N2CCN(S(=O)(=O)c3ccccc3)CC2)c1,-,-,0,-,-,-,-
COC(=O)c1cc(S(=O)(=O)Nc2nn(C)c3cccc(F)c23)oc1C,0,0,0,0,-,-,-
Cc1nc2ccccn2c(=O)c1CCN1CCC(C(=O)c2ccc(F)cc2)CC1,0,0,0,0,-,-,-
CCOC(=O)c1c(C)n(C)c2cc(CN(C)C)c(O)c(S(=O)(=O)c3ccccc3)c12,0,0,0,0,-,-,-
Cc1nn(-c2ccccc2)c(Cl)c1C1C(C#N)=C(N)Oc2n[nH]c(C)c21 (stereo not drawn),0,0,0,0,-,-,-
CC1CCN(S(=O)(=O)N2CCC(C(=O)NCCN3CCOCC3)CC2)CC1,0,0,0,0,-,-,-
COc1ccc(N(CC(=O)N2CCN(Cc3ccccc3)CC2)S(C)(=O)=O)c(OC)c1,0,0,0,0,-,-,-
CCn1cnc2cc(NCc3ccc(C)cc3)ccc21,0,0,0,0,-,-,-
CCOC(=O)/C(C#N)=C/c1cc2ccccc2nc1N1CCOCC1,0,0,0,66[inhibitor],0,0,0
COc1cc(CNCc2cccnc2)ccc1OCc1ccccc1,0,0,0,0,-,-,-
CCN(CC)CCNC(=O)c1ccc(NC(=O)c2cccc(S(=O)(=O)N3c4ccccc4CC3C)c2)cc1 (stereo not drawn),37,174,0,0,0,0,0
Cc1ccc(NS(=O)(=O)c2ccc(NC(=O)C3CC3)cc2)c(C)c1,0,0,0,0,-,-,-
COc1ccc(C2CC(c3cccs3)=NN2S(C)(=O)=O)cc1OC (stereo not drawn),70.0,-,0,0,0,0,0
C=CCN(c1ccccc1OC)S(=O)(=O)c1cccc(C(=O)OCC(=O)c2c[nH]c3ccccc23)c1,0,0,0,138,0,0,0
COc1ccc(C2=NN(c3ccc(C=O)cc3)C(c3ccccc3)C2)cc1 (stereo not drawn),0,0,0,0,-,-,-
COc1ccc(Cn2c(SCc3cc(C)ccc3C)nc3cc(OC)c(OC)cc3c2=N)cc1,0,174,0,0,0,0,0
CCc1ccc(NC(=O)CO/N=C(\C)c2cc3ccccc3o2)cc1,0,0,0,136,0,0,0
CCc1nc2c(s1)CCc1onc(-c3ccc(Cl)cc3)c1-2,-,-,0,-,-,-,-
COC(=O)c1c(NC(=S)NN2CCN(C)CC2)sc2c1CCC(C)C2 (stereo not drawn),0,163,0,0,0,0,0
COc1ccc(NC(=O)N2CCN(c3ccc([N+](=O)[O-])cc3)CC2)cc1OC,0,0,0,45.0[inhibitor],0,0,0
Cc1c(Cl)cccc1NC(=O)C1CCN(S(C)(=O)=O)CC1,254,-,0,0,0,0,0
COc1ccccc1C1C(C(C)=O)=C(O)C(=O)N1CCc1ccccc1 (stereo not drawn),0,10[inhibitor],0,42[inhibitor],0,0,0

# Bioassay records: PubChem BioAssay, NMMLSC
